# Reference: PubChem BioAssay (Tox21)
# Results filed as inconclusive are left out. Unmarked numbers belong to inactive results. Calls follow the shape of the dose curve; as a rule, active = well fitted activation curve with a large enough effect in the signal ratio in the repeat runs (not every such curve was filed as active); inconclusive = weak or mixed curves, or effect the other way; inactive = flat fitted curve, though single readings scatter; the % refers to the signal ratio.
# Experiment: qHTS assay to identify small molecule agonists of the endoplasmic reticulum stress response signaling pathway (AID 1159516)
# Details: ESRE-bla HeLa, ER stress beta-lactamase reporter, 5 h; series mostly up to 61 µM; activation: at the top concentration
# Excerpt: National Center for Advancing Translational Sciences [NCATS]
# NIH Chemical Genomics Center [NCGC]
# U.S. Environmental Protection Agency [EPA]
# National Institutes of Environmental Health Sciences [NIEHS]
# National Toxicology Program [NTP]
# U.S. Food and Drug Administration [FDA]
# Endoplasmic Reticulum (ER) plays an important role in cellular signaling, protein folding/maturation, stress response, lipid biosynthesis, calcium storage and release etc. Under stress conditions, proteins in ER misfold or unfold, and leading to the expression of ER stress responsive genes. ER stress has been associated with a variety of pathophysiological conditions such as cancer, inflammation, neurodegenerative diseases, diabetes, ischemic heart disease etc. To identify the compounds that induce ER stress response, an ER stress reporter cell line, CellSensor ESRE-bla HeLa (Life Technologies, Carlsbad, CA) containing a beta-lactamase reporter gene under control of the Endoplasmic reticulum Stress Response Element (ESRE) was used to screen Tox21 10K compound library.
# Tox21 Assay Protocol Summary:
# ESRE-bla HeLa cells were dispensed at 1,500 cells/6 uL of assay medium per well into black wall/clear-bottom 1536-well plates using a Multidrop Combi (ThermoFisher Scientific, Waltham, MA) dispenser. After the assay plates were incubated at 37 C and 5% CO2 for an overnight, 23 nL of compounds dissolved in DMSO, positive controls or DMSO only was transferred to the assay plate by a Pintool station (Kalypsys, San Diego, CA). The assay plates were incubated at 37 C and 5% CO2 for 5 hr. One uL of LiveBLAzer B/G FRET substrate (Life Technologies) was added using a Flying Reagent Dispenser (Aurora Discovery, San Diego, CA) and the plates were incubated at room temperature for 2 hr. Fluorescence intensity (405 nm excitation, 460 nm and 530 nm emissions) was measured using an Envision plate reader (PerkinElmer, Shelton, CT).
# % is scaled to controls: 0 for no effect and ±100 for the full control effect.
row,Structure (SMILES),activation
1,O=C1CCCCC1C1CCCCC1 (stereo not given),-1.12%
2,CCc1cc2cc(OC)c(OC)cc2c(Cc2ccccc2)n1,0.921%
3,CC(=O)O[C@H]1CC[C@@]2(C)C(=CC[C@@H]3[C@@H]2CC[C@]2(C)C(C(C)=O)=CC[C@@H]32)C1,-1.23%
4,CCCCNc1ccc(C(=O)OCCN(CC)CC)cc1,-1.17%
5,O=C1Nc2ccc([N+](=O)[O-])cc2C1=O,-5.38%
6,COC(=O)/C=C(/C)N,0.0779%
7,CC(C)S,-3.58% [at 78.8 µM]
8,CCOc1ccccc1N,1.18%
9,Cc1c(-c2ccccc2)oc2c(C(=O)OCCN3CCCCC3)cccc2c1=O,0.273%
10,Cc1onc(-c2ccccc2)c1C(=O)Cl,0.158%
11,CN1CCN(c2c(F)cc3c(=O)c(C(=O)O)cn(CCF)c3c2F)CC1,0.138%
12,CC1=C(CC(=O)O)c2cc(F)ccc2/C1=C\c1ccc(S(C)(=O)=O)cc1,-3.19%
13,CCc1cc(Cl)c(OC)c(C(=O)NC[C@@H]2CCCN2CC)c1O,2.04%
14,COc1nc(C)nc(NC(=O)NS(=O)(=O)c2ccccc2OCCCl)n1,-2.91%
15,CCN(CC)CCOc1ccc(Cc2ccccc2)cc1,4.59%
16,C[C@@H](N)C(=O)O,4.23%
17,CCOc1ccc2nc(N)sc2c1,0.751%
18,NS(=O)(=O)c1cc(-c2nn[nH]n2)c(NCc2cccs2)cc1Cl,-2.09%
19,Cc1ccc(C)c(N)c1,-0.0548%
20,O=C(O)C(=O)Cc1c[nH]c2ccccc12,0.827%

row,Structure (SMILES),activation
1,C1CCOC1,2.01% [at 78.8 µM]
2,CCCOc1ccc2c(c1)CC[C@@H]1[C@@H]2CC[C@]2(C)C(OC)CC[C@@H]12 (stereo not given in full),-0.948%
3,C[C@@H]1CN(c2c(F)c(N)c3c(=O)c(C(=O)O)cn(C4CC4)c3c2F)C[C@H](C)N1,-0.519% [at 28.5 µM]
4,CC/C=C\CCOC(=O)C(C)C,4.38%
5,O=C(O)CN(CCN(CC(=O)O)CC(=O)O)CCN(CC(=O)O)CC(=O)O,-0.452% [at 28.5 µM]
6,Cc1ccccc1C(=O)Nc1ccc(C(=O)N2CCCC(O)c3cc(Cl)ccc32)c(C)c1 (stereo not given),-0.3%
7,C=Cc1ccccc1,1.4%
8,COc1ccccc1N1CCN(CCCNc2cc(=O)n(C)c(=O)n2C)CC1,-0.0828%
9,COC(=O)C(C)O (stereo not given),0.816% [at 78.8 µM]
10,Oc1ccccc1C=NCc1ccccc1,-0.588%
11,NC1=NCC2c3ccccc3Cc3ccccc3N12 (stereo not given),0.382%
12,Cc1nc(N)nc(N)c1-c1ccc(Cl)c(Cl)c1,-1.17%
13,CN(C)Cc1ccccc1,0.287% [at 78.8 µM]
14,C1CSCCS1,1.94%
15,C=CCCC=C,-0.365% [at 78.8 µM]
16,CO[C@@]1(NC(=O)CSCC#N)C(=O)N2C(C(=O)O)=C(CSc3nnnn3C)CS[C@@H]21,0.004%
17,CCN(CCCc1ccccc1)CCCc1ccccc1,-0.437%
18,CN(CCCN1c2ccccc2CCc2ccccc21)CC(=O)c1ccc(Cl)cc1,-0.898%
19,NC(=O)Cc1cccc(C(=O)c2ccccc2)c1N,-1.45%
20,CC[C@H]1CC[C@H](NCc2cc3c(cc2OC)[C@H]2C[C@H]2C(=O)N3C)[C@H](c2ccccc2)N1,-2.76%
